The results in this text go back to PubChem BioAssay (NCATS).

SMILES strings stand for the structures. Results filed as inconclusive are left out. Active and inactive are the calls of the source. Unless noted, calls come from the whole dose curve; as a rule, active = well fitted inhibition curve with a large enough effect; inconclusive = small, poorly fitted or top-dose-only effect; inactive = no such curve, though single readings can be large or run the other way.

Test [1] can be described thus: qHTS profiling of the MIPE4 collection as inhibitors of Plasmodium falciparum (DD2) proliferation (Rep 2) (AID 743346; call rule not given here). To be noted: P. falciparum Dd2 in erythrocytes, SYBR Green DNA, 72 h; at 28.5 µM unless noted. The gist of the method: (§1)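 Erythrocytes infected with P. falciparum (0.3% parasitemia, 2.5% hematocrit) incubated with compounds 72 h at 37 C, 5% CO2. Lysis with saponin/Triton buffer containing SYBR Green I, overnight at room temperature in the dark; DNA fluorescence (485/535 nm) normalised to 0.29 uM artemisinin and DMSO.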
Background: qHTS replaces the single test concentration by a dilution series.

The nature of test [2]: qHTS profiling of the MIPE4 collection as inhibitors of Plasmodium falciparum (HB3) proliferation (AID 743347; call rule not given here;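 note: plate controls were DMSO vehicle wells for no effect and artemisinin wells for full effect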). To be noted: P. falciparum HB3 in erythrocytes, SYBR Green DNA, 72 h; at 28.5 µM unless noted. The gist of the method:
as §1

Test [3] in a line: High-throughput drug toxicity screening in the BPDCN cell line Gen2.2 (AID 1224824; call rule not given here;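 note: cells exposed to compounds for 48 h before reading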). Particulars: Gen2.2 BPDCN cells; at 45.8 µM (top of the series) unless noted. The gist of the method: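 Readout is ATP luminescence from Gen2.2 cells after two days of drug exposure in serum-containing medium at 37 °C. Values express percent activity, with vehicle defining full signal and 9.2 uM bortezomib defining zero.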

Test [4] in a line: High-throughput drug toxicity screening in the BPDCN cell line Cal-1 (AID 1224825; call rule not given here). Particulars: Cal-1 BPDCN cell viability, qHTS; at 45.8 µM (top of the series) unless noted. The gist of the method:
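Exponentially growing Cal-1 cells, 500 per well in phenol red-free RPMI with 10% FBS, were exposed to compounds for 48 h at 37 °C, 5% CO2. Viability was read by CellTiter-Glo luminescence and normalised to DMSO (100%) and 9.2 uM bortezomib (0%).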

A short description of test [5]: qHTS assay for measurement of the activity of small molecule inhibitors on Zika virus induced Caspase-3 activity in human iPSC derived neural progenitor cells (hNPCs) (AID 1224857). Note: % of control where 0% means no effect; nearly all actives have a fitted effect of over 65% in size. The gist of the method: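 Cells were plated at 350 per well and grown 16 to 20 hours. Compound pretreatment lasted one hour, after which ZIKV (2 FFU/cell) was added for 6 hours. Percent inhibition was normalized between uninfected and infected controls.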

Test [6] can be described thus: qHTS assay for measurement of the activity of small molecule inhibitors on Zika virus induced Caspase-3 activity in human astrocytoma cells (AID 1224859).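 Note: plate controls were ZIKV-infected untreated cells for no effect and uninfected cells for full effect.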 The gist of the method: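 Percent inhibition of virus-induced caspase-3/7 signal is calculated against uninfected and ZIKV-infected control cells. Cells are SNB-19, infected at 2 FFU/cell for 6 h after 1 h compound exposure.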

Test [7] in a line: qHTS Screen of the MIPE 4.0 Collection Against Ewings Sarcoma (TC71) (AID 1259253). Note: nearly all actives have a fitted effect of over 40% in size. Note: potency is the fitted concentration of half-maximal effect. The gist of the method:
(§2)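 Here, cells in 5% FBS RPMI were exposed for two days (48 h) to compound dilutions added four hours after plating. ATP-based CellTiter-Glo luminescence measured viability, normalized to vehicle and no-cell blanks.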

The nature of test [8]: qHTS Screen of the MIPE 4.0 Collection Against Ewings Sarcoma (EW8) (AID 1259255).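 For viability: 100% = DMSO-treated cells and 0% = medium-only wells without cells.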 Note: nearly all actives have a fitted effect of over 35% in size. Note: potency is the fitted concentration of half-maximal effect. The gist of the method:
as §2

The nature of test [9]: qHTS Screen of the MIPE 4.0 Collection Against Ewings Sarcoma (TC32) (AID 1259256). Note: nearly all actives have a fitted effect of over 45% in size. Note: potency is the fitted concentration of half-maximal effect. The gist of the method:
as §2

Test [10] can be described thus: qHTS Screen of the MIPE 4.0 Collection Against Ewings Sarcoma (RDES) (AID 1259252). Note: potency is the fitted concentration of half-maximal effect; nearly all actives have a fitted effect of over 35% in size. The gist of the method:
as §2

Take `C[C@@H](Cc1cc2c(c(C(N)=O)c1)N(CCCO)CC2)NCCOc1ccccc1OCC(F)(F)F`: the parasite growth, % of control (lower = inhibition) in [1] was found to be 58.3%. The growth, % of control in test [2] turned out to be 85.9%. For the same compound, the cell viability, % of control (lower = more cytotoxic) in test [3] came to 183%. Further, in [4], the viability (% of control) was 97.3%. The Potency entry in test [5], in [6], in test [7], in [8] and in [9] was “inactive” throughout.

In test [1], `O=C(Nc1cccc(Nc2ncc(Br)c(NCCc3cnc[nH]3)n2)c1)N1CCCC1` came in with a parasite growth, % of control (lower = inhibition) of 17.4%. The compound also returned a growth, % of control in test [2] of 3.84%. The cell viability, % of control (lower = more cytotoxic) in [3] was 15.3%. In addition, the viability (% of control) in [4] was determined as 2.84%. The Potency entry in [5] and in test [6] was “inactive” each time. Further, the Potency in test [10] was 7.43 µM (active); in [8], 0.235 µM (active).

`COc1cccc2c1C(=O)c1c(O)c3c(c(O)c1C2=O)C[C@@](O)(C(=O)CO)C[C@@H]3O[C@H]1C[C@H](N)[C@@H](O)[C@H](C)O1`: the parasite growth, % of control (lower = inhibition) in test [1] came out at 4.28%. Also, the growth, % of control in test [2] came out at 2.54%. Also, the cell viability, % of control (lower = more cytotoxic) in test [3] came out at 8.09%. The viability (% of control) in test [4] was 4.51%. Also, the Potency result in [5] and in test [6] was “inactive” each time. The Potency was 0.264 µM (active) in test [10], 0.0296 µM (active) in test [8] and 0.0042 µM (active) in [9].

As for `c1cc(CN2CCCNCCNCCCNCC2)ccc1CN1CCCNCCNCCCNCC1`, in test [1], the parasite growth, % of control (lower = inhibition) is 74%. This compound also came in with a growth, % of control in test [2] of 88.5%. For the same compound, the cell viability, % of control (lower = more cytotoxic) in test [3] is 133%. Besides, in test [4], the viability (% of control) stood at 120%. Also, the Potency entry in [5], in test [6], in [7], in test [8] and in test [9] was “inactive” throughout.

In [1], `C[C@]12CC[C@@H]3c4ccc(O)cc4CC[C@H]3[C@H]1CC[C@H]2O` registered a parasite growth, % of control (lower = inhibition) of 74%. This compound also showed a growth, % of control in [2] of 86.3%. Further, the cell viability, % of control (lower = more cytotoxic) in test [3] came to 50.6%. Moreover, the viability (% of control) in test [4] was found to be 12.5%. For the same compound, the Potency result in [5] and in test [6] was “inactive” throughout. The Potency was 16.6 µM (active) in test [7], 18.7 µM (active) in test [8] and 16.6 µM (active) in test [9].

Take `FC(F)c1nc2ccccc2n1-c1nc(N2CCOCC2)nc(N2CCOCC2)n1`: the parasite growth, % of control (lower = inhibition) in test [1] came to 8.19%. In addition, the growth, % of control in test [2] is 3.1%. Besides, in [3], the cell viability, % of control (lower = more cytotoxic) turned out to be 9.88%. The viability (% of control) in test [4] was 37.8%. Moreover, the Potency result in test [5] and in test [6] was “inactive” throughout. Also, the Potency in test [7] was 0.59 µM (active); in test [8], 3.72 µM (active); in test [9], 0.118 µM (active).

Compound `O=C(NC1CC1)c1cccc(-c2ccc3c(NC(=O)C4CC4)n[nH]c3c2)c1` gave a parasite growth, % of control (lower = inhibition) in test [1] of 59.5%. The compound further showed a growth, % of control in [2] of 63.3%. For the same compound, in [3], the cell viability, % of control (lower = more cytotoxic) turned out to be 224%. Besides, the viability (% of control) in test [4] came to 17.8%. Moreover, the Potency entry in [5] and in test [6] was “inactive” each time. Besides, the Potency in [7] is 1.32 µM (active); in [8] it was 3.72 µM (active); in test [9], 1.32 µM (active).

In test [1], `FC(F)(F)c1ccc(Nc2nc3ccc(Oc4ccnc(-c5ncc(C(F)(F)F)[nH]5)c4)cc3[nH]2)cc1` had a parasite growth, % of control (lower = inhibition) of 15.3%. The compound further yielded a growth, % of control in test [2] of 7.1%. Besides, the cell viability, % of control (lower = more cytotoxic) in test [3] turned out to be 14.5%. Further, the viability (% of control) in [4] was 24.9%. The Potency result in test [5] and in [6] was “inactive” throughout. Also, the Potency in [10] and in test [8] was 11.8 µM (active) throughout.

Take `O=C1NCCc2[nH]c(-c3ccncc3)cc21`: the parasite growth, % of control (lower = inhibition) in [1] was found to be 17.3%. This compound displayed a growth, % of control in test [2] of 5.62%. In addition, in test [3], the cell viability, % of control (lower = more cytotoxic) was found to be 3.21%. Besides, the viability (% of control) in test [4] worked out at 12.4%. In addition, the Potency entry in [5] and in [6] was “inactive” in each case. The Potency in [7] was 2.64 µM (active); in test [8] it was 3.32 µM (active); in [9], 5.26 µM (active).

On to `N#CC(=Cc1ccc(O)c(O)c1)C(=O)NCc1ccccc1`, for which the parasite growth, % of control (lower = inhibition) in [1] is 51.8%. This compound also showed a growth, % of control in [2] of 48.1%. Also, the cell viability, % of control (lower = more cytotoxic) in test [3] stood at 70.4%. The viability (% of control) in test [4] was 45.8%. For the same compound, the Potency entry in test [5] and in test [6] was “inactive” each time. The Potency is 23.5 µM (active) in test [10], 18.7 µM (active) in test [8] and 20.9 µM (active) in test [9].
